Bioassay records as filed in PubChem.
Sampled rows, rich in hits. Any-hit rate of the full collection: about 27%.
CYP2C19 activ: cytochrome P450 2C19 (human) activation | activation factor at 5 µM | recombinant CYP2C19, luciferin-H EGE luminescence; stronger effect = higher value; 0 = fully inhibited enzyme, 1 = untreated enzyme | 96,000 tested, under 10 active;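 active = activation factor of at least 2 at 5 µM in the primary screen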
Pyk2 oligo antag: antagonists of human Pyk2 oligomerization. 99,000 tested, 0.83% active. Q293 cells, Pyk2 FERM NanoBiT luminescence; stronger effect = lower value. z-score (the deposit names both 25 µM and 10 µM). AID 1347419;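 active = Z-score of -3 or lower, scaled per plate to the spread of control and sample wells; inactive = z-score above -3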;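 also: negative z-score means lost luminescence so less FERM oligomerization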
Target sequence (Q14289 whole entry, looked up): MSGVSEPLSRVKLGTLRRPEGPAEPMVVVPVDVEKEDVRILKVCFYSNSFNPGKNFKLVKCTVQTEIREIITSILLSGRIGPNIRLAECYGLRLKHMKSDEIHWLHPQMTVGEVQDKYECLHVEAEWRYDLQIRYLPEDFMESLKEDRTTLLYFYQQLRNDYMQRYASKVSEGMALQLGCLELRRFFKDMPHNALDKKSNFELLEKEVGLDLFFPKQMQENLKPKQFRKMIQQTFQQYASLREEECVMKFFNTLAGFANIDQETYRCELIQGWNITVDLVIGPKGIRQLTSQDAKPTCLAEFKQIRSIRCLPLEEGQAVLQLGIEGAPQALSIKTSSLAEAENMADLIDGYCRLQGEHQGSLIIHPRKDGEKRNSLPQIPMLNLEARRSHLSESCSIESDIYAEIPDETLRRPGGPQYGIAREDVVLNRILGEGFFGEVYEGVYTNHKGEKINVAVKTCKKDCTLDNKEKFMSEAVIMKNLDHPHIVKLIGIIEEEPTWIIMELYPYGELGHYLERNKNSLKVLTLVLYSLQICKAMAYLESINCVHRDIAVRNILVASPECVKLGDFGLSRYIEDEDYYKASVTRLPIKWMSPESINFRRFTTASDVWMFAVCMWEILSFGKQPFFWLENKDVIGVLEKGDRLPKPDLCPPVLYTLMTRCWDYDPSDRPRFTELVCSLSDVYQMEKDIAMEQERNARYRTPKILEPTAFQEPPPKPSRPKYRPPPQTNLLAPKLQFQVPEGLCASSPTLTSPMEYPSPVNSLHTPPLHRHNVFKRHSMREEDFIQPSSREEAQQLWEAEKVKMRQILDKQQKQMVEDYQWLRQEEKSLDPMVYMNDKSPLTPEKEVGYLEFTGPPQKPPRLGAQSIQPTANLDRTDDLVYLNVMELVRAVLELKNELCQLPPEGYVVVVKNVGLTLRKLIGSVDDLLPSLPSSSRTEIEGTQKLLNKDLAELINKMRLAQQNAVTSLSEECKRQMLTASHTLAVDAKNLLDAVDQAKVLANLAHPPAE
CYP2C9 activ: increases human cytochrome P450 2C9 activity; P11712; recombinant CYP2C9, luciferin-H conversion, luminescence; stronger effect = higher value; factor 1 = untreated enzyme, 0 = blocked; activation factor at 5 µM; 96,000 tested, 1.4% active; AID 1024;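 active = activation factor of 2 or more for CYP2C9 at a 5 µM dose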
Cav32 inh: inhibitors of human Cav3.2 T-type calcium channel; O95180; AID 449739; Cav3.2-expressing cells, Fluo-4 calcium fluorescence FDSS; stronger effect = lower value; 100,000 tested, 4% active; B-score at 10 µM;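 active = single-dose well whose peak fluorescence ratio is a statistical outlier from its plate by either plate-standardised score or position-corrected B-score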
CYP2C19 inh: inhibitors of human CYP2C19 | P33261 | CYP2C19 Supersomes, luciferin-H EGE luminescence, 30 min | inhibition, % at 5 µM | 96,000 tested, 21% active;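 active = CYP2C19 inhibition above a set limit at 5 µM in the primary screen, cut at about 50% in these data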
CYP2C9 inhib: blocks human cytochrome P450 2C9. 96,000 tested, 20% active. P11712. CYP2C9 Supersomes, luciferin-H conversion, luminescence. inhibition, % at 5 µM. AID 777;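 active = blocking of liver enzyme CYP2C9 beyond about 50% at 5 µM, limit read from the data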
Each line names hits and unclear results; the compound was inactive in the other large screens.

O=C(Nc1nc(COc2ccccc2)cs1)C12CC3CC(CC(C3)C1)C2	CYP2C19 inh 56, CYP2C9 inhib 96
Cc1cc(C)n(-c2cc(N3CCN(C(=O)c4cccc(F)c4)CC3)ccc2[N+](=O)[O-])n1	none (no result: CYP2C19 activ, CYP2C9 activ, CYP2C19 inh, CYP2C9 inhib)
CCOC(=O)c1c(C)n(C)c2c(C)cc(O)c(OC(=O)CC)c12	none
CCCC(=O)Nc1cccc(NC(=O)c2ccc3c(c2)OCCO3)c1	CYP2C19 inh 59.1
COc1ccc(-n2nnc3c(=O)n(Cc4cccc(C)c4)cnc32)cc1	CYP2C9 inhib 56
C(=N\c1nc2ccccc2[nH]1)/c1cccs1	Cav32 inh 3.1
COc1cccc(NC(=S)NNC(=O)C(C)n2nc(C)c([N+](=O)[O-])c2C)c1 (stereo not drawn)	none
CCCCCCNS(=O)(=O)c1ccc(OC)c(OC)c1	CYP2C9 activ 2.3, CYP2C19 inh 85.4
Cc1cc(NC(=O)C2CC(c3ccc(F)cc3)=NO2)n(-c2ccccc2)n1 (stereo not drawn)	CYP2C19 inh 68 (no result: Pyk2 oligo antag)
COc1ccc2[nH]c(=O)c(-c3nnn(-c4ccc(Cl)c(Cl)c4)n3)cc2c1	none (no result: CYP2C19 activ, Pyk2 oligo antag, CYP2C9 activ, CYP2C19 inh, CYP2C9 inhib)
COc1ccc(C2(C(=O)NC3CCCCC3)CCOCC2)cc1OC	none
O=C(COc1ccc(Cl)cc1)Nc1ccc(Cl)cn1	CYP2C19 inh 68
CCN(CC)C(=O)CN(c1ccc(Cl)cc1)S(=O)(=O)c1ccccc1	CYP2C19 inh 68.0
CC1(C)CC(=O)C=C(NCCN2CCN(C(=O)Nc3ccccc3)CC2)C1	none
Cc1ccc(C2/C(=C(/O)c3ccc(Br)cc3)C(=O)C(=O)N2Cc2ccco2)o1 (stereo not drawn)	CYP2C9 inhib 72
CCCOc1ccc(C2NC(=O)NC2=O)cc1 (stereo not drawn)	none (no result: CYP2C19 activ, CYP2C9 activ, CYP2C19 inh, CYP2C9 inhib)
Cc1cnc(NC(=O)CCCc2nc3ccccc3s2)s1	none
N#CC1=C(N)NC(SCC(=O)O)=C(C#N)C12CCCC2	none (no result: Cav32 inh)
Cn1c(=O)c2c(nc(SCCN3CCCCC3)n2Cc2ccc(Cl)cc2)n(C)c1=O	none
O=c1c2ccccc2oc2nc(-c3ccco3)n(CCc3ccccc3)c(=O)c12	none (no result: Pyk2 oligo antag, Cav32 inh)
Cc1cc(C(F)F)n2nc(C(=O)Nc3sc4c(c3C#N)CCC4)nc2n1	none (no result: CYP2C19 activ, CYP2C9 activ, Cav32 inh, CYP2C19 inh, CYP2C9 inhib)
CCC1CCc2c(sc(NC(=O)CSc3nc(-c4ccco4)cc(C(F)(F)F)n3)c2C#N)C1 (stereo not drawn)	CYP2C19 inh 69, CYP2C9 inhib 89
CCOC(=O)C1=C(C)C(c2ccccc2)NC(=S)N1 (stereo not drawn)	CYP2C19 inh 63.3
O=C(NC1(C(F)(F)F)C(=O)Nc2c1c(=O)[nH]c(=O)n2-c1ccccc1)c1ccncc1 (stereo not drawn)	none (no result: CYP2C19 activ, CYP2C9 activ, CYP2C19 inh, CYP2C9 inhib)
CC1(C)NC(=O)N(CNc2cc(Cl)ccc2Cl)C1=O	CYP2C9 activ 3.1, CYP2C19 inh 88
CC(C)(C)c1cc(S(=O)(=O)CCc2ccccn2)cc(C(C)(C)C)c1F	Cav32 inh -4
CCn1c(O)c(N=NC(=O)CNC(=O)/C=C/c2ccco2)c2ccccc21	CYP2C19 inh 50.5, CYP2C9 inhib 64.7
COc1ccc2nc3oc(C(=O)N4CCC(C(N)=O)CC4)cc3cc2c1	none
COc1ccc(NC(=O)N2CCCC(c3nc(-c4ccc(C(C)C)cc4)no3)C2)cc1 (stereo not drawn)	CYP2C9 inhib 67
CCOC(=O)c1cccc(NC(=O)C2CCN(S(=O)(=O)c3cccs3)CC2)c1	CYP2C19 inh 88, CYP2C9 inhib 84 (no result: Cav32 inh)
O=C(NCC1CCCO1)C1CCN(S(=O)(=O)c2cccc3cccnc23)CC1 (stereo not drawn)	none (no result: Pyk2 oligo antag)
CCc1nn(CC(=O)O)c(=O)c2ccccc12	none
CCOC(=O)CSC(CC)C(=O)Nc1nnc(CC)s1 (stereo not drawn)	none (no result: Pyk2 oligo antag)
CCOc1ccc(S(=O)(=O)N/N=C2/CC(c3ccccc3)Oc3ccccc32)cc1 (stereo not drawn)	Cav32 inh -7.13, CYP2C19 inh 55.5, CYP2C9 inhib 87.6
Cn1c(CNc2ccccc2)nc2ccccc21	CYP2C19 inh 52.4
COc1ccc(-c2nnn(CC(=O)Nc3sc4c(c3C#N)CCCC4)n2)cc1	CYP2C9 inhib 54
Cc1ccccc1N=C(NOCc1ccc(Cl)cc1Cl)c1nonc1N	CYP2C9 inhib 70
CCCn1c(-c2cccs2)nc2ccccc21	none
CCc1cc(C)c(O)c(CC)n1	none
CCOC(=O)C(NC(=O)Nc1ccc(F)cc1)(OCC)C(F)(F)F (stereo not drawn)	CYP2C19 inh 50
Brc1cccc(-c2nnc3n2CCCCC3)c1	CYP2C19 inh 52.9
Cc1cccc(-c2oc(C)c(C)[n+]2[O-])c1	none
CCOC(=O)C1CCCN(S(=O)(=O)c2ccc(C)cc2)C1 (stereo not drawn)	none (no result: CYP2C19 activ, CYP2C9 activ, CYP2C19 inh, CYP2C9 inhib)
CC1(C)NC(=O)N(CC(O)COc2ccccc2C(=O)N2CCCCC2)C1=O (stereo not drawn)	none
CCn1ncc(Br)c1C(=O)Nc1ccccc1C(=O)OC	none (no result: CYP2C19 activ, CYP2C9 activ, CYP2C19 inh, CYP2C9 inhib)
C/C(=N\NC(=O)c1ccc(Cl)c(Cl)c1)c1cccc(NC(=O)C(C)C)c1	Cav32 inh -7.1
COCCCNC(=O)CC(NS(=O)(=O)c1ccc(Cl)cc1)c1ccco1 (stereo not drawn)	CYP2C19 inh 61, CYP2C9 inhib 52
CCc1ccc(S(=O)(=O)NCc2csc(-c3ccccc3)n2)s1	Cav32 inh -3.19, CYP2C9 inhib 76.2
CCCOC(=O)c1ccc(Oc2cn[nH]c2-c2ccc(OCC)cc2O)cc1	CYP2C19 inh 88, CYP2C9 inhib 100
O=C(CCCN1C(=O)c2ccccc2C1=O)Nc1ccc(S(=O)(=O)N2CCOCC2)cc1	none
O=C(Nc1cccnc1)C1CCCN(S(=O)(=O)c2ccccc2)C1 (stereo not drawn)	CYP2C19 inh 64
CCn1c(/N=C/c2ccccc2NS(=O)(=O)c2ccc(C)cc2)nc2ccccc21	none (no result: CYP2C19 activ, CYP2C9 activ, Cav32 inh, CYP2C19 inh, CYP2C9 inhib)
COc1ccccc1N(CC(=O)NCc1ccccc1)C(=O)CCC(=O)Nc1cc(C)ccn1	none (no result: CYP2C19 activ, CYP2C9 activ, CYP2C19 inh, CYP2C9 inhib)
CCOC(=O)C(=CNc1cc(C)nn1-c1ccc(C)cc1)C(=O)OCC	CYP2C9 inhib 65
O=C(COc1ccccc1Cl)Nc1cc(Cl)ccc1Oc1ccccc1	none
CCOC(=O)C1CCN(C(=O)CS(=O)Cc2nc(-c3ccc(C)cc3)oc2C)CC1 (stereo not drawn)	CYP2C9 inhib 66.9 (no result: Pyk2 oligo antag)
Cc1sc2nc(SCc3nc4ccccc4[nH]3)n(Cc3ccco3)c(=O)c2c1C	CYP2C9 inhib 78 (no result: Cav32 inh)
Cc1ccc(CNc2nc(C)nc3sc4c(c23)CCC4)cc1	none
CCNC(=O)CC1C(=O)N(c2ccc(F)cc2)C(=O)N1CCC(C)C (stereo not drawn)	none
CCC1CCC2(CC1)NNC(=S)NN2	none
CN(Cc1ccccc1)C(NC(=O)c1ccccc1)C(Cl)(Cl)Cl (stereo not drawn)	Cav32 inh -5.69
O=S(=O)(NCCOc1ccccc1)c1ccc2ccccc2c1	CYP2C9 activ 2.1
